Assay results: PubChem BioAssay (NCI)
The panel holds about 83,000 compounds, 20% with a hit somewhere; the sample as a whole holds those more often.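 Plates (96-well) were seeded with cells, treated with compound at one concentration, and incubated for 48 hours before percent growth was determined.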 Calls of active or inactive are those of the source. The calls were made as follows: active = growth percent below 10; inactive = the rest.

How the values were obtained:
Test in all cases: NCI-60 one-dose screen, 48 h (100 = growth as untreated, 0 = no growth, -100 = all killed)
Settings in all cases: 10 µM unless noted
HCT-15 colon = test system: HCT-15 colon
HT29 colon = test system: HT29 colon
SNB-75 CNS = test system: SNB-75 CNS
SNB-19 CNS = test system: SNB-19 CNS
U251 CNS = test system: U251 CNS
SK-MEL-5 melanoma = test system: SK-MEL-5 melanoma
UACC-62 melanoma = test system: UACC-62 melanoma
LOX IMVI melanoma = test system: LOX IMVI melanoma
SK-MEL-28 melanoma = test system: SK-MEL-28 melanoma
PC-3 prostate = test system: PC-3 prostate

Measured: growth

CC(=O)Nc1nc(C)c(C(=O)N/N=C/N2CCCCC2)s1
inactive: HCT-15 colon 111% | HT29 colon 109% | SNB-75 CNS 81.6% | SNB-19 CNS 103% | U251 CNS 105% | SK-MEL-5 melanoma 113% | UACC-62 melanoma 107% | LOX IMVI melanoma 103% | SK-MEL-28 melanoma 114%

NC(=O)CC(NC(=O)COc1ccc(Cl)cc1Cl)C(=O)O (stereo unspecified)
inactive: HCT-15 colon 112% | HT29 colon 107% | SNB-75 CNS 102% | SNB-19 CNS 103% | U251 CNS 101% | PC-3 prostate 94.2% | UACC-62 melanoma 98.6% | LOX IMVI melanoma 97.1% | SK-MEL-28 melanoma 109%

CCOC(=O)C1C(=O)C(=O)N(C(C)C)C1C(=O)OCC (stereo unspecified)
inactive: HCT-15 colon 94.1% | HT29 colon 98.2% | SNB-75 CNS 85.9% | SNB-19 CNS 97.3% | U251 CNS 107% | SK-MEL-5 melanoma 103% | UACC-62 melanoma 96.4% | LOX IMVI melanoma 102% | SK-MEL-28 melanoma 108%

Cc1nnc(/N=C2\NC(=O)/C(=C/C=C/c3ccccc3)S2)s1
inactive: HCT-15 colon 37% | HT29 colon 92.8% | SNB-75 CNS 66.5% | SNB-19 CNS 53.7% | U251 CNS 49.5% | PC-3 prostate 39.2% | UACC-62 melanoma 46.1% | LOX IMVI melanoma 44.3% | SK-MEL-28 melanoma 59.8%

CCCC(CCC)Oc1ccc(CCCC2=C(O)c3ccccc3C(=O)C2=O)cc1
active: LOX IMVI melanoma 5.38%
inactive: HCT-15 colon 21.7% | HT29 colon 25.8% | SNB-75 CNS 46.1% | SNB-19 CNS 28.2% | U251 CNS 27.1% | PC-3 prostate 27.7% | UACC-62 melanoma 30.4% | SK-MEL-28 melanoma 59.2%

CCCC(=O)Nc1ccccc1C(=O)O
inactive: HCT-15 colon 95.4% | HT29 colon 96.6% | SNB-75 CNS 89.4% | SNB-19 CNS 106% | U251 CNS 89.7% | SK-MEL-5 melanoma 99% | UACC-62 melanoma 105% | LOX IMVI melanoma 92.5% | SK-MEL-28 melanoma 107%

CCOC(=O)c1sc(NS(=O)(=O)c2ccccc2)nc1C
inactive: HCT-15 colon 115% | HT29 colon 124% | SNB-75 CNS 97.9% | SNB-19 CNS 107% | U251 CNS 109% | SK-MEL-5 melanoma 99.3% | UACC-62 melanoma 103% | LOX IMVI melanoma 105%

O=C(/C=C1\C(=O)N(Cc2ccc([N+](=O)[O-])cc2)c2ccccc21)c1ccc(OCCN2CCCCC2)cc1
active: HCT-15 colon -80.6% | HT29 colon -89.3% | U251 CNS -46.5% | PC-3 prostate -52.3% | UACC-62 melanoma -74% | LOX IMVI melanoma -82.7% | SK-MEL-28 melanoma -51%
inactive: SNB-75 CNS 22.3% | SNB-19 CNS 57.9%

CC(=O)CCS(=O)c1ccccc1 (stereo unspecified)
inactive: HCT-15 colon 110% | HT29 colon 97.8% | SNB-75 CNS 96% | SNB-19 CNS 98.2% | U251 CNS 97.2% | SK-MEL-5 melanoma 102% | UACC-62 melanoma 99.6% | LOX IMVI melanoma 97.1% | SK-MEL-28 melanoma 109%

CCN(CC)CCNc1ncnc2c1cnn2-c1ccc(Cl)cc1
active: HT29 colon 7.44% | UACC-62 melanoma -50.5% | SK-MEL-28 melanoma -40.4%
inactive: HCT-15 colon 34.8% | SNB-75 CNS 74.4% | SNB-19 CNS 91.2% | U251 CNS 75.5% | PC-3 prostate 82% | LOX IMVI melanoma 60%

COC(=O)[C@@H]1[C@H](O)[C@H](C)[C@H](O)[C@H](C)/C=C\C=C(C)C(=O)Nc2c(C)c(OC(C)=O)c3c(c2O)C(=O)C(C)=C2OCOC(=C23)C(C)=C[C@@](C)(O)[C@H](O)[C@@H](C)[C@H]1OC(C)=O
inactive: HCT-15 colon 118% | HT29 colon 110% | SNB-75 CNS 86.6% | SNB-19 CNS 113% | U251 CNS 111% | SK-MEL-5 melanoma 103% | UACC-62 melanoma 113% | LOX IMVI melanoma 104%

c1ccc(C(=NNc2nc3ccccc3o2)c2ccccn2)nc1
inactive: HCT-15 colon 16.8% | HT29 colon 23% | SNB-75 CNS 31.7% | SNB-19 CNS 24.5% | U251 CNS 10.6% | PC-3 prostate 29.2% | SK-MEL-28 melanoma 25.2%
active: UACC-62 melanoma -8.29% | LOX IMVI melanoma 0.582%

Cn1cnc2nc[nH]c2c1=S
inactive: HCT-15 colon 101% | HT29 colon 94.5% | SNB-75 CNS 79.2% | SNB-19 CNS 103% | U251 CNS 103% | SK-MEL-5 melanoma 100% | UACC-62 melanoma 98.5% | LOX IMVI melanoma 99.4% | SK-MEL-28 melanoma 112%

CCOc1nc(-c2ccccc2)cc2c(O)c(C(=O)N/N=C/c3ccccc3O)[nH]c(=O)c12
inactive: HCT-15 colon 94% | HT29 colon 110% | SNB-75 CNS 86.3% | SNB-19 CNS 97.2% | U251 CNS 101% | PC-3 prostate 92.8% | UACC-62 melanoma 117% | LOX IMVI melanoma 101% | SK-MEL-28 melanoma 67.4%

CCCC[N+](C)(N)CCCC
inactive: HCT-15 colon 98% | HT29 colon 101% | SNB-75 CNS 93.3% | SNB-19 CNS 104% | U251 CNS 106% | PC-3 prostate 90.5% | UACC-62 melanoma 105% | LOX IMVI melanoma 87.3% | SK-MEL-28 melanoma 109%

O=C(N/N=C\c1ccc(Cl)cc1)C(=O)N/N=C\c1ccc(Cl)cc1
inactive: HCT-15 colon 101% | HT29 colon 103% | SNB-75 CNS 88.3% | SNB-19 CNS 96% | U251 CNS 101% | PC-3 prostate 94.5% | UACC-62 melanoma 97.4% | LOX IMVI melanoma 106% | SK-MEL-28 melanoma 111%

OCC(O)C(O)CC1SCCS1 (stereo unspecified)
inactive: HCT-15 colon 104% | HT29 colon 101% | SNB-75 CNS 94.7% | SNB-19 CNS 94.8% | U251 CNS 99.9% | PC-3 prostate 102% | UACC-62 melanoma 97.7% | LOX IMVI melanoma 91.8% | SK-MEL-28 melanoma 110%

O=C(CBr)OCc1ccc([N+](=O)[O-])o1
inactive: HCT-15 colon 93.9% | HT29 colon 104% | SNB-75 CNS 91.4% | SNB-19 CNS 104% | U251 CNS 92.1% | PC-3 prostate 76.2% | UACC-62 melanoma 90.4% | LOX IMVI melanoma 83% | SK-MEL-28 melanoma 99.2%

COc1ccc(-c2cc(C#N)c(NNC(C)=O)[nH]2)cc1
inactive: HCT-15 colon 117% | HT29 colon 105% | SNB-75 CNS 119% | SNB-19 CNS 125% | U251 CNS 102% | SK-MEL-5 melanoma 105% | UACC-62 melanoma 103% | LOX IMVI melanoma 103% | SK-MEL-28 melanoma 115%

N#Cc1c2cccnc2c2nnc3cc(Cl)c(Cl)cc3n12
active: HCT-15 colon 1.83% | HT29 colon -50.6% | SNB-75 CNS -6.13%
inactive: SNB-19 CNS 63.1% | U251 CNS 26.2% | PC-3 prostate 18.4% | UACC-62 melanoma 52.5% | LOX IMVI melanoma 21.9% | SK-MEL-28 melanoma 17.6%

CCCCCCCCC(=O)Nc1ccc(O)cc1
inactive: HCT-15 colon 94.6% | HT29 colon 94.2% | SNB-75 CNS 76.8% | SNB-19 CNS 112% | U251 CNS 91.4% | PC-3 prostate 83.2% | UACC-62 melanoma 92.1% | LOX IMVI melanoma 84.8% | SK-MEL-28 melanoma 99.7%

N=C(N)N=Nc1ccc(NN=C(N)N)cc1
inactive: HCT-15 colon 102% | HT29 colon 91.1% | SNB-75 CNS 76.4% | SNB-19 CNS 94.2% | U251 CNS 91.8% | SK-MEL-5 melanoma 94% | UACC-62 melanoma 90.8% | LOX IMVI melanoma 96.4% | SK-MEL-28 melanoma 103%

O=C(NCCCl)Nc1nccnc1OCc1ccc(F)cc1
inactive: HCT-15 colon 104% | HT29 colon 102% | SNB-75 CNS 90.3% | SNB-19 CNS 94.9% | U251 CNS 101% | SK-MEL-5 melanoma 107% | UACC-62 melanoma 93.7% | LOX IMVI melanoma 98.3% | SK-MEL-28 melanoma 109%

CC(=O)Nc1nc(C)c(C(=O)N/N=C/N2CCOCC2)s1
inactive: HCT-15 colon 105% | HT29 colon 107% | SNB-75 CNS 101% | SNB-19 CNS 104% | U251 CNS 101% | SK-MEL-5 melanoma 112% | UACC-62 melanoma 98.4% | LOX IMVI melanoma 106% | SK-MEL-28 melanoma 111%

Cc1nc(NC(=O)NC2CCCCC2)sc1C(=O)NN
inactive: HCT-15 colon 91.5% | HT29 colon 95.5% | SNB-75 CNS 110% | SNB-19 CNS 102% | U251 CNS 98.5% | UACC-62 melanoma 90.8% | LOX IMVI melanoma 93.5% | SK-MEL-28 melanoma 102%

CC(=O)/C(=C\c1c(-c2ccccc2)[nH]c2ccccc12)S(=O)(=O)c1ccccc1
active: SNB-75 CNS -23.1% | LOX IMVI melanoma -33.3%
inactive: HCT-15 colon 13.5% | HT29 colon 11.3% | SNB-19 CNS 53.7% | U251 CNS 17.5% | UACC-62 melanoma 13.6%

CC(=O)Nc1nc(C)c(C(=O)NNS(=O)(=O)c2ccccc2)s1
inactive: HCT-15 colon 114% | HT29 colon 118% | SNB-75 CNS 88.2% | SNB-19 CNS 105% | U251 CNS 103% | UACC-62 melanoma 109% | LOX IMVI melanoma 99.1% | SK-MEL-28 melanoma 125%

O=C(/C=C\c1ccc(NCc2ccc(C(=O)O)cc2)cc1)CCl
active: LOX IMVI melanoma 5.63%
inactive: HCT-15 colon 72.4% | HT29 colon 84.9% | SNB-75 CNS 91.1% | SNB-19 CNS 96.7% | U251 CNS 84.5% | SK-MEL-5 melanoma 100% | UACC-62 melanoma 84.2% | SK-MEL-28 melanoma 104%

C=CC1CN2CCC1CC2C(O)c1ccnc2ccc(OC)cc12 (stereo unspecified)
inactive: HCT-15 colon 104% | HT29 colon 98.6% | SNB-75 CNS 78.2% | SNB-19 CNS 96.1% | U251 CNS 103% | SK-MEL-5 melanoma 97.9% | LOX IMVI melanoma 93.3% | SK-MEL-28 melanoma 115%

O=C(Nc1ccc(-n2cc(-c3ccncc3)c(-c3ccc(Cl)c(O)c3)n2)cc1)c1cc(Cl)cc(Cl)c1
inactive: HCT-15 colon 11.1% | SNB-75 CNS 16.4% | SNB-19 CNS 72.4% | U251 CNS 41.9% | UACC-62 melanoma 39.2% | LOX IMVI melanoma 40.3%
active: HT29 colon 1.94%
